Structures are written as SMILES. Out of some 39,000 compounds screened, about 3,300 (8.5%) were called active. This excerpt belongs to a sample that is enriched for actives.

Consider 49 compounds from the antibiotic and cytotoxicity screens of Wong et al. (2023).

The subject of the test is HepG2. Briefly: cytotoxicity call (relative viability < 0.9). To be noted: 10 µM.
For the compound `O=C(CCCN1CCN(c2ccccn2)CC1)c1ccc(F)cc1`, the cytotoxicity call was “inactive”.

Consider `C[C@@H]1CN([C@H](C)CO)C(=O)Cc2cc(NC(=O)CCC(F)(F)F)ccc2O[C@@H]1CN(C)Cc1ccc(Oc2ccccc2)cc1`, for which the cytotoxicity call was “active”.

For `C=CCN1C(=O)[C@@H]2[C@@H](C1=O)[C@@H]1C=C[C@@H]2C1`, the cytotoxicity call was “inactive”.

`C[C@@H]1CN([C@H](C)CO)C(=O)c2cccc(NC(=O)Nc3cccc4ccccc34)c2O[C@@H]1CN(C)Cc1ccc(C(=O)Nc2ccccc2N)cc1`: the cytotoxicity call is “inactive”.

Regarding `C[C@@H]1CN([C@H](C)CO)C(=O)Cc2cc(NS(=O)(=O)c3ccc(F)cc3)ccc2O[C@H]1CN(C)Cc1ccncc1`, the cytotoxicity call was “inactive”.

As for `CN(C)CCC=C1c2ccccc2Sc2ccc(Cl)cc21.Cl`, the cytotoxicity call was “active”.

As to `C[C@@H]1CCCCO[C@@H](CN(C)C(=O)CCC(F)(F)F)[C@@H](C)CN([C@H](C)CO)C(=O)c2cc(NC(=O)Nc3ccc(F)cc3)ccc2O1`, the cytotoxicity call is “inactive”.

As to `O=C(C[C@@H]1C=C[C@H](NC(=O)C2CCC2)[C@H](CO)O1)NCCCN1CCOCC1`, the cytotoxicity call is “inactive”.

`C[C@@H]1CN([C@H](C)CO)C(=O)c2cc(NC(=O)CCN3CCOCC3)ccc2O[C@@H]1CN(C)C(=O)Nc1ccc2c(c1)OCO2`: the cytotoxicity call is “inactive”.

Regarding `COc1ccc(S(=O)(=O)Nc2ccc3c(c2)C(=O)N([C@H](C)CO)C[C@H](C)[C@H](CN(C)Cc2ccc(-c4ccccc4)cc2)O3)cc1`, the cytotoxicity call was “inactive”.

`C[C@@H]1CCCCO[C@@H](CN(C)Cc2ccc(C(F)(F)F)cc2)[C@H](C)CN([C@H](C)CO)C(=O)c2cc(NC(=O)c3ccccc3)ccc2O1`: the cytotoxicity call is “inactive”.

Turning to `O=C(C[C@@H]1C[C@H]2c3cc(NC(=O)NC4CCCC4)ccc3O[C@H]2[C@@H](CO)O1)NCc1ccc2c(c1)OCO2`, the cytotoxicity call was “inactive”.

On to `CN(C)CCOc1ccc(CN)cc1`, for which the cytotoxicity call was “inactive”.

As for `COc1ccc(-c2cnc3c(c2)C(=O)N([C@H](C)CO)C[C@H](C)[C@H](CN(C)C(=O)C2CCOCC2)O3)cc1`, the cytotoxicity call is “inactive”.

As to `C[C@H](CO)N1C[C@H](C)[C@H](CN(C)C(=O)Cc2ccccc2)OCCCC[C@H](C)Oc2ccc(NC(=O)Nc3cccc4ccccc34)cc2C1=O`, the cytotoxicity call was “inactive”.

Turning to `CC[C@H]1OC(=O)[C@H](C)[C@@H](O[C@H]2C[C@@](C)(OC)[C@@H](O)[C@H](C)O2)[C@H](C)[C@@H](O[C@@H]2O[C@H](C)C[C@H](N(C)C)[C@H]2O)[C@](C)(O)C[C@@H](C)C(=O)[C@H](C)[C@@H](O)[C@]1(C)O`, the cytotoxicity call is “active”.

For the compound `NCc1cccc2c1OCCCO2`, the cytotoxicity call was “inactive”.

Regarding `C[C@@H]1CN([C@@H](C)CO)C(=O)c2cc(NC(=O)Nc3ccc4c(c3)OCO4)ccc2O[C@H]1CN(C)Cc1ccc(Cl)c(Cl)c1`, the cytotoxicity call is “active”.

On to `C[C@H]1CN([C@@H](C)CO)C(=O)c2cccc(NC(=O)c3ccc(-c4nccs4)cc3)c2O[C@H]1CN(C)S(=O)(=O)c1ccc(Cl)cc1`, for which the cytotoxicity call was “inactive”.

Regarding `CCC(=O)c1ccc(Cl)s1`, the cytotoxicity call is “inactive”.

On to `COc1ccc(NC(=O)N(C)C[C@H]2Oc3ccc(NC(=O)Nc4cccc5ccccc45)cc3CC(=O)N([C@H](C)CO)C[C@H]2C)cc1`, for which the cytotoxicity call is “inactive”.

`O=C(C[C@H]1C=C[C@H](NS(=O)(=O)c2ccccc2)[C@@H](CO)O1)NCc1ccncn1`: the cytotoxicity call was “inactive”.

`CC(=O)OC[C@H]1O[C@@H](n2cc(C)c(=O)[nH]c2=O)C[C@@H]1OC(C)=O`: the cytotoxicity call was “inactive”.

Consider `O=C(CN1C(=O)COCC1=O)N1CCOCC1`, for which the cytotoxicity call is “inactive”.

For the compound `CO[C@H]1CN(C)C(=O)c2ccc(NC(=O)Nc3cccc(Cl)c3)cc2OC[C@@H](C)N(C(=O)Nc2c(C)noc2C)C[C@H]1C`, the cytotoxicity call is “inactive”.

On to `O=C(C[C@@H]1C[C@H]2c3cc(NS(=O)(=O)c4ccc(F)cc4)ccc3O[C@H]2[C@@H](CO)O1)NCc1ccccc1F`, for which the cytotoxicity call is “inactive”.

Consider `COc1ccc(S(=O)(=O)N(C)C[C@@H]2Oc3c(NC(=O)c4cc(C)nn4C)cccc3C(=O)N([C@@H](C)CO)C[C@H]2C)cc1`, for which the cytotoxicity call is “inactive”.

Regarding `C[C@H]1CCCCO[C@H](CN(C)Cc2ccc3c(c2)OCO3)[C@@H](C)CN([C@@H](C)CO)C(=O)c2cc(NC(=O)NC3CCCCC3)ccc2O1`, the cytotoxicity call was “inactive”.

As to `C[C@H](CO)N1C[C@H](C)[C@@H](CN(C)Cc2cccc(C(F)(F)F)c2)OCc2ccccc2-c2ccccc2C1=O`, the cytotoxicity call was “inactive”.

Consider `Cc1cc(C(=O)Nc2cccc3c2O[C@H](CN(C)S(=O)(=O)c2c(C)noc2C)[C@H](C)CN([C@@H](C)CO)C3=O)n(C)n1`, for which the cytotoxicity call is “inactive”.

For `C[C@@H]1CN([C@H](C)CO)C(=O)c2cc(NC(=O)Cc3ccccc3)ccc2O[C@@H](C)CCCCO[C@@H]1CN(C)C(=O)CCC(F)(F)F`, the cytotoxicity call is “inactive”.

For the compound `C[C@@H]1CCCCO[C@@H](CN(C)Cc2ccc3c(c2)OCO3)[C@H](C)CN([C@H](C)CO)C(=O)c2cc(NS(=O)(=O)c3ccc(Cl)cc3)ccc2O1`, the cytotoxicity call was “active”.

Consider `Cc1ccc(S(=O)(=O)N(C)C[C@H]2OCCCC[C@@H](C)Oc3ccc(NC(=O)C4CCCCC4)cc3C(=O)N([C@H](C)CO)C[C@@H]2C)cc1`, for which the cytotoxicity call is “active”.

As to `C[C@H](CO)N1C[C@H](C)[C@@H](CN(C)Cc2ccc3c(c2)OCO3)Oc2ccc(NC(=O)CCN3CCOCC3)cc2CC1=O`, the cytotoxicity call was “inactive”.

Consider `Cc1ccc(S(=O)(=O)N(C)C[C@H]2OCCCC[C@H](C)Oc3ccc(NC(=O)NC4CCCCC4)cc3C(=O)N([C@@H](C)CO)C[C@@H]2C)cc1`, for which the cytotoxicity call is “inactive”.

For `C[C@@H]1CN([C@H](C)CO)C(=O)Cc2cc(NC(=O)Cn3cnnn3)ccc2O[C@H]1CN(C)S(=O)(=O)c1ccc(Cl)cc1`, the cytotoxicity call was “inactive”.

With `C[C@@H]1CCCCO[C@@H](CN(C)S(=O)(=O)c2cccs2)[C@@H](C)CN([C@H](C)CO)C(=O)c2cc(NC(=O)CCCCCC(=O)Nc3ccccc3N)ccc2O1`, the cytotoxicity call is “inactive”.

With `C[C@@H]1CN([C@H](C)CO)C(=O)Cc2cc(NC(=O)CCCN(C)C)ccc2O[C@H]1CN(C)Cc1ccc(Oc2ccccc2)cc1`, the cytotoxicity call was “active”.

Turning to `CO[C@H]1O[C@H](COC(=O)NCCCCCC(=O)NO)[C@@H](OC(=O)c2ccccc2)[C@H](OC(=O)Nc2ccccc2-c2ccccc2)[C@@H]1OC(=O)Nc1ccccc1-c1ccccc1`, the cytotoxicity call is “active”.

On to `C[C@@H]1CN([C@@H](C)CO)C(=O)c2cc(NS(=O)(=O)c3cn(C)cn3)ccc2O[C@@H](C)CCCCO[C@H]1CN(C)C(=O)c1ccncc1`, for which the cytotoxicity call was “inactive”.

For the compound `C[C@@H]1CCCCO[C@@H](CN(C)C(=O)Nc2cccc3ccccc23)[C@H](C)CN([C@@H](C)CO)C(=O)c2cc(NC(=O)CCC(F)(F)F)ccc2O1`, the cytotoxicity call was “inactive”.

With `COc1ccc(S(=O)(=O)Nc2cccc3c2O[C@H](CN(C)C(=O)Nc2c(C)noc2C)[C@@H](C)CN([C@H](C)CO)C3=O)cc1`, the cytotoxicity call was “active”.

With `C[C@H]1CN([C@@H](C)CO)C(=O)Cc2cc(N(C)C)ccc2O[C@@H]1CN(C)S(=O)(=O)c1ccc(Cl)cc1`, the cytotoxicity call is “inactive”.

On to `O=C(C[C@@H]1CC[C@@H](NC(=O)CN2CCOCC2)[C@@H](CO)O1)NC1CCC1`, for which the cytotoxicity call was “inactive”.

`C[C@H]1CN([C@@H](C)CO)C(=O)c2cccc(NS(=O)(=O)c3cccs3)c2O[C@H]1CN(C)S(=O)(=O)c1cn(C)cn1`: the cytotoxicity call was “inactive”.

With `C[C@@H]1CN([C@H](C)CO)C(=O)c2c(c3ccccc3n2C)-c2ccccc2CO[C@H]1CN(C)Cc1ccc2c(c1)OCCN2C`, the cytotoxicity call is “inactive”.

In the case of `C[C@@H]1CN([C@@H](C)CO)C(=O)c2cc(NS(=O)(=O)c3ccccc3)ccc2O[C@H]1CN(C)Cc1ccc(-c2ccccc2)cc1`, the cytotoxicity call is “active”.

On to `O=C(C[C@H]1CC[C@H]2[C@@H](COC[C@H](O)CN2S(=O)(=O)c2ccc(Cl)cc2)O1)N[C@@H]1CCN(Cc2ccccc2)C1`, for which the cytotoxicity call was “inactive”.

Take `C[C@H]1CN([C@@H](C)CO)C(=O)c2c(c3ccccc3n2C)-c2ccccc2CO[C@H]1CN(C)C(=O)c1cc(Cl)cc(Cl)c1`: the cytotoxicity call is “inactive”.
